Among the data in the supplement of paper PMC10981050 are cell viability values, retold here.

Where a name gives a salt, the structure may show the parent alone.

The first assay concerns MOLM14. Description: cell viability relative to vehicle control; higher = less cytotoxic. The conditions noted are these: 10 µM; SRSF2 genotype: SRSF2 wt/wt. Summed up:
(§1)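 Four leukaemia lines, as CRISPR-edited mutant clones and isogenic wild-type clones, were tested against Selleck bioactive, kinase and epigenetic probe libraries after removal of identity-inconsistent compounds. Cells were exposed to a single 10 µM dose for 48 h, and CellTiter-Glo luminescence was then read. Viability was calculated relative to the on-plate vehicle control.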
As usually defined, the cell viability is a read-out of living cells in per cent, often relative to untreated cells. On to `CC(=O)[C@@]1(O)CC[C@H]2[C@@H]3C[C@H](C)C4=CC(=O)CC[C@]4(C)[C@H]3CC[C@@]21C` [Medroxyprogesterone], for which the cell viability worked out at 100%.
On the same count and under the same terms, next, `CCOC(=O)[C@H](CCc1ccccc1)N[C@@H](C)C(=O)N1[C@H](C(=O)O)C[C@@H]2CCC[C@@H]21` [Ramipril (Altace)]: 87.4%; `CCCCS(=O)(=O)N[C@@H](Cc1ccc(OCCCCC2CCNCC2)cc1)C(=O)O` [Tirofiban Hydrochloride]: 99.6%; `CC(C)n1nc(-c2cc3cc(O)ccc3[nH]2)c2c(N)ncnc21` [Torkinib (PP242)]: 9.03%.
For `O.O.O.O.O.O.O.[Cl][La]([Cl])[Cl]` [Lanthanum(III) chloride heptahydrate], the cell viability is 104%.
The same measure, in the same setting: next, `CC(C)c1c2cc(-c3ccnc(NC4CCC(NC5CCOCC5)CC4)n3)ccc2nn1C` (centres undefined): 0.31%; `COc1cc(N2CCC(N3CCN(C)CC3)CC2)ccc1Nc1ncnc(Nc2ccccc2S(=O)(=O)C(C)C)n1`: 31.1%; `C#C[C@]1(O)CC[C@H]2[C@@H]3CCC4=CC(=O)CC[C@@H]4[C@H]3CC[C@@]21CC` [Levonorgestrel (Levonelle)]: 103%.
The same measure, in the same setting: next, `NC(=O)c1cccc2cn(-c3ccc([C@@H]4CCCNC4)cc3)nc12` [MK-4827(Niraparib) tosylate]: 7.47%.

For the next assay, the system named is OCI-AML2. Described as above. The conditions noted are these: 10 µM; SRSF2 genotype: P95H/wt. Summed up: as §1
In the case of `CCCCCCCCCCCCc1ccc(S(=O)(=O)Nc2nncs2)cc1`, the cell viability amounted to 98.7%.
Regarding `C#C[C@]1(O)CC[C@H]2[C@@H]3CCc4cc(O)ccc4[C@H]3CC[C@@]21C` [Ethinyl Estradiol], the cell viability was found to be 79.3%.
The same measure, in the same setting: next, `C[C@]12CCC(=O)C=C1[C@@H]1C[C@@H]1[C@H]1[C@@H]3[C@@H]4C[C@@H]4[C@@]4(CCC(=O)O4)[C@@]3(C)CC[C@@H]12` [Drospirenone]: 101%; `CS(=O)(=O)CCNCc1ccc(-c2ccc3ncnc(Nc4ccc(OCc5cccc(F)c5)c(Cl)c4)c3c2)o1` [Lapatinib]: 22.2%.
As for `C[C@H](CC[C@@]1(O)O[C@H]2C[C@H]3[C@@H]4CC=C5C[C@@H](O[C@@H]6O[C@H](CO)[C@@H](O[C@@H]7O[C@@H](C)[C@H](O)[C@@H](O)[C@H]7O)[C@H](O)[C@H]6O[C@@H]6O[C@@H](C)[C@H](O)[C@@H](O)[C@H]6O)CC[C@]5(C)[C@H]4CC[C@]3(C)[C@H]2[C@@H]1C)CO[C@@H]1O[C@H](CO)[C@@H](O)[C@H](O)[C@H]1O` [Protodioscin], the cell viability stood at 0.74%.
The same measure, in the same setting: under `CC(=NNC(=S)N1CCC1)c1ccccn1` stands 11%; under `CN(CC(=O)N(Cc1ccc(C2CCCCC2)cc1)c1ccc(C(=O)O)c(O)c1)S(=O)(=O)c1c(F)c(F)c(F)c(F)c1F`, 1.74%; under `CNS(=O)(=O)Nc1nccc(Cc2c(C)c3ccc(Oc4ncccn4)cc3oc2=O)c1F`, 37.6%.
Regarding `CC(C)n1c([C@H](C)Nc2ncnc(N)c2C#N)cc2cccc(-c3ccc(=O)n(C)c3)c2c1=O`, the cell viability stood at 5.13%.
The same measure, in the same setting: under `CCCN(CCC)C(=O)C1=Cc2ccc(-c3ccc(C(=O)N4CCCC4)cc3)cc2N=C(N)C1` [Motolimod (VTX-2337)] stands 21.7%; under `O=C(O)[C@H]1O[C@@H](Oc2cc3oc(-c4ccc(O)cc4)cc(=O)c3c(O)c2O)[C@H](O)[C@@H](O)[C@@H]1O` [Scutellarin], 101%.
Still for that read-out and setting: next, `CS(=O)(=O)c1ccc(-c2nnc(/C=C/c3nnc(-c4ccc(C#N)cc4)o3)n2-c2ccccc2Cl)nc1`: 99%; `CC(C)=CCCC(C)=CCCC(C)=CCCC(C)=CCC1=C(C)C(=O)c2ccccc2C1=O` [Vitamin K2]: 88.6%; `OCC(CO)N[C@H]1C[C@](O)(CO)[C@@H](O)[C@H](O)[C@H]1O` [Voglibose]: 92.3%.
For the compound `C[C@]12CC[C@@H]3c4ccc(OC(=O)c5ccccc5)cc4CC[C@H]3[C@@H]1CC[C@@H]2O` [Estradiol Benzoate], the cell viability came out at 58.4%.
Turning to `CC(C)(Sc1ccncc1-c1ccc(C#N)c2ccccc12)C(=O)O` [Verinurad (RDEA3170)], the cell viability is 109%.
On to `N#Cc1c(Oc2ccc(F)c(NC(=O)Cc3cccc(C(F)(F)F)c3)c2)ccc2nc(NC(=O)C3CC3)sc12`, for which the cell viability amounted to 31.6%.
Turning to `O=C(CSc1nc2c(c(=O)n1-c1ccccc1)SCC2)Nc1ccc(-c2ccccc2)cn1`, the cell viability turned out to be 93.1%.
Same read-out and setting: under `C=C(C)C1CC=C(C)CC1` (single isomer, unassigned; (+)) [(+)-Dipentene] stands 109%; under `NC(=O)Nc1cc(-c2cccc(F)c2)sc1C(=O)N[C@H]1CCCNC1`, 2.47%; under `Cc1[nH]c(=O)c(C#N)cc1-c1ccncc1` [Milrinone (Primacor)], 101%.
In the case of `NCCCC[C@@H]1NC(=O)[C@@H](Cc2ccc(O)cc2)NC(=O)[C@H](CC(=O)O)NC(=O)CNC(=O)[C@H](CCCN=C(N)N)NC1=O` [Cyclo(RGDyK)], the cell viability stood at 94.8%.
The same measure, in the same setting: next, `CCN(Cc1ccncc1)C(=O)C(CO)c1ccccc1` (centres undefined) [Tropicamide]: 109%; `O=c1c2cc(O)c(O)cc2oc2cc(O)c([C@@H]3O[C@H](CO)[C@@H](O)[C@H](O)[C@H]3O)c(O)c12` [Mangiferin]: 86.5%; `C=CC[S+]([O-])C[C@H](N)C(=O)O` (some centres undefined) [Alliin]: 102%.
For `CCN1CCN(Cc2ccc(C(=O)Nc3ccc(C)c(Oc4ccc5c(c4)CC(=O)N5)c3)cc2C(F)(F)F)CC1`, the cell viability stood at 45%.
In the case of `Cc1cc(C)c(-c2csc(NC(=O)c3ccccc3)n2)c(C)c1`, the cell viability is 39.5%.
For the compound `COc1ccccc1OCC(O)CN1CCN(CC(=O)Nc2c(C)cccc2C)CC1` (centres undefined) [Ranolazine dihydrochloride], the cell viability worked out at 102%.
In the case of `COc1cc2c(=O)c(-c3ccc(O)cc3)coc2cc1O[C@@H]1O[C@H](CO)[C@@H](O)[C@H](O)[C@H]1O` [Glycitin], the cell viability was 89.3%.
With `C#C[C@]1(O)CC[C@H]2[C@@H]3CCc4cc(OC5CCCC5)ccc4[C@H]3CC[C@@]21C` [Quinestrol], the cell viability came to 49.7%.
Still for that read-out and setting: under `CC(C)(Cc1ccc2ccccc2c1)NC[C@@H](O)COc1cccc(Cl)c1C#N` stands 0.55%.
In the case of `CC(=O)[C@@]1(O)CC[C@H]2[C@@H]3C[C@H](C)C4=CC(=O)CC[C@]4(C)[C@H]3CC[C@@]21C` [Medroxyprogesterone], the cell viability is 103%.
As for `CCOC(=O)[C@H](CCc1ccccc1)N[C@@H](C)C(=O)N1[C@H](C(=O)O)C[C@@H]2CCC[C@@H]21` [Ramipril (Altace)], the cell viability stood at 84.8%.
Same read-out and setting: under `CCCCS(=O)(=O)N[C@@H](Cc1ccc(OCCCCC2CCNCC2)cc1)C(=O)O` [Tirofiban Hydrochloride] stands 100%; under `CC(C)n1nc(-c2cc3cc(O)ccc3[nH]2)c2c(N)ncnc21` [Torkinib (PP242)], 9.37%; under `O.O.O.O.O.O.O.[Cl][La]([Cl])[Cl]` [Lanthanum(III) chloride heptahydrate], 99.2%.
Still for that read-out and setting: under `CC(C)c1c2cc(-c3ccnc(NC4CCC(NC5CCOCC5)CC4)n3)ccc2nn1C` (centres undefined) stands 2.85%.
As to `COc1cc(N2CCC(N3CCN(C)CC3)CC2)ccc1Nc1ncnc(Nc2ccccc2S(=O)(=O)C(C)C)n1`, the cell viability stood at 12.6%.
Same read-out and setting: under `C#C[C@]1(O)CC[C@H]2[C@@H]3CCC4=CC(=O)CC[C@@H]4[C@H]3CC[C@@]21CC` [Levonorgestrel (Levonelle)] stands 105%; under `NC(=O)c1cccc2cn(-c3ccc([C@@H]4CCCNC4)cc3)nc12` [MK-4827(Niraparib) tosylate], 41.8%.
